Source: PubChem (several laboratories)
Most compounds without a hit are left out; they make up all but 7.2% or so of the library.
A1 inh – caspase 3/7 activation in MEF A1-2A-BIM cells, primary screen, A1 inhibitor project, cell-based, luminescence, HTS; AID 2462, 2010; Caspase-Glo 3/7 luminescence, 3 h; percent of clofoctol response, vehicle zero; 330,000 tested, 0.066% active; caspase activation, % (concentration not given with the values);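 active = over half of replicate activation scores above 10%, or exactly half above 10 with the replicate mean above 10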
ALR inh – inhibitors of human ALR sulfhydryl oxidase, primary screen, biochemical, H2O2 detection, HRP-luminol luminescence, single point | AID 485317, 2010 | inhibition, % (no concentration beside the values) | purified ALR, DTT oxidation | 290,000 tested, 3.8% active;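 active = mean replicate inhibition above about 79%, with every replicate also reaching it, limit read from the data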
Target sequence (P55789 whole entry, looked up): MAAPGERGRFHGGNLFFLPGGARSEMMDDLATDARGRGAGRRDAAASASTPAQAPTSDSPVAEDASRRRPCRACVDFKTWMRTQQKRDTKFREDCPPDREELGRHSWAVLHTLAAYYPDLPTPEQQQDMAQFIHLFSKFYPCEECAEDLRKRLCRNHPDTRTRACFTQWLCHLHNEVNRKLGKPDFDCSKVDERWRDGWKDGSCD
Efflux pump inh – inhibitors of Candida efflux pumps in yeast, primary screen, S. cerevisiae, Nile Red, multiplex; S. cerevisiae Candida pump triplex; inhibition, % at 10 µM; 330,000 tested, 0.44% active;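 active = plate passing quality check with inhibition over a set limit, or well fluorescence over plate mean plus 4 SD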;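 also: Nile Red retained in pooled yeast measured as flow cytometry median fluorescence; 0% = buffer negative control and 100% = Enniatin B positive control; higher means more Nile Red kept so more efflux inhibition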
VLA-4 inh – inhibition in human VLA-4 binding assay, primary screen, VLA-4 allosteric modulator project, MLPCN library, flow cytometry, VLA-4 expressing cells; inhibition, % (about 7 µM as worked out from the volumes in the protocol); ligand binding flow cytometry; 330,000 tested, 0.2% active; in the data active = inhibition above about 50%
AHR act – AHR activators, primary screen, cell-based, luminescence, luciferase reporter, human; 320,000 tested, 2.5% active; AHR-responsive luciferase reporter cells; activation, % at 5 µM; in the data active = activation above about 47%;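 also: 0% = vehicle wells and 100% = reference agonist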
Mot1-301 SUMO – yeast Mot1-301 growth rescue at high temperature, primary screen, SUMOylation pathway inhibitor project, S. cerevisiae, ATP luminescence, 38.5C; S. cerevisiae Mot1-301 growth rescue; percent above DMSO median, 100 means doubled; growth rescue, % at 18.8 µM; 320,000 tested, 1% active;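 active = every valid replicate shows activation above 250% relative to neutral control wells; inactive = the rest, any valid replicate at or below 250%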;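 also: OY570 slx delta 5 strain wells were the positive control but not used for scaling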
The depositor's hits bear a star; ? = inconclusive; · = no result given.

SMILES	A1 inh	ALR inh	Efflux pump inh	VLA-4 inh	AHR act	Mot1-301 SUMO
COc1ccccc1CCNC(=O)c1cc(-c2ccccn2)nc2ccc(Br)cc12	0	-6	0	2	4	238
Nc1[nH]n(-c2ccccc2)c(=O)c1N=Nc1ccc2ncsc2c1	0	10	0	-9	56*	5
CCCN1CCC(NC(=O)Nc2ccc(Br)cc2)CC1	1	-3	0	22	-1	316
O=C(CSc1ccc2ccccc2n1)NCc1ccc2c(c1)OCO2	1	-11	0	-8	64*	27
CCOc1ccc(/C=C2\SC(=S)N(NS(=O)(=O)c3ccccc3)C2=O)cc1OC	0	·	0	7	-2	10
Cc1ccc2nc3c(c(Nc4ccc5c(c4)OCCO5)c2c1)CCC3	-1	98*	0	15	24	·
Cc1ccc(C(=O)NN2C(=O)/C(=C/c3cn(C)c4ccccc34)SC2=S)cc1	0	2	1	-4	20	-3
Fc1ccc2[nH]c3c(NCCN4CCOCC4)ncnc3c2c1	0	4	0	4	75*	-21
O=C(CC1OC(=O)c2ccccc21)Nc1cc(Cl)ccc1N1CCOCC1 (stereo not given)	1	·	0	11	7	-9
O=c1ccnc(Nc2ccc3c(c2)OCCO3)[nH]1	-1	-16	0	2	7	-20
COc1ccc(C(=O)NNC(=O)Nc2ccc(Cl)cc2)cc1	0	-1	0	42	6	-13
N#Cc1cnn2c3c(cnc12)C(=O)N1CCc2ccccc2C1C3 (stereo not given)	0	-8	0	15	-12	5
CN(CC(=O)Nc1ccccc1Cl)CC(=O)Nc1cccc2ccccc12	4	-3	0	33	2	83
COc1ccc(Br)cc1/C=C/C(=O)Nc1ccc2ccccc2c1	0	-4	0	4	50*	14
Cc1oc(-c2cccs2)nc1CS(=O)CC(=O)NCCCN1CC(C)CC(C)C1 (stereo not given)	0	99*	0	-11	-1	4
COc1cc2c(cc1NCc1ccccn1)oc1ccccc12	-1	50	0	-1	63*	27
O=C(O)CSc1nc(SCc2ccccc2Cl)nc2c1CCCC2	0	95*	0	19	2	-16
Cc1cc(-c2ccccc2)nc(N/N=C/c2ccccc2F)n1	0	-4	0	-3	68*	6
CCOC(=O)c1c(C)nc2c(c1-c1ccccc1)C(=O)CCC2	2	-4	0	5	-3	9
N/C(=N/O)c1ccccc1N1CCC(Cc2ccccc2)CC1	1	92*	0	-1	-1	155
O=C(COC(=O)C1CCCC1)Nc1ncc(Cl)cc1Cl	0	-27	0	7	2	-6
O=C(c1ccc(Br)o1)N1CCN(CCc2ccncc2)CC1	?	·	1	6	2	7
Cc1c(NC(=O)COC(=O)COc2ccc(Nc3ccccc3)cc2)c(=O)n(-c2ccccc2)n1C	0	99*	0	1	-5	-6
O=C(O)C(Cc1cc(Cl)ccc1Cl)Sc1nc2ccccc2[nH]1 (stereo not given)	0	37	0	-6	5	-10
COCCNC(=O)c1cc(S(=O)(=O)N2CCCCC2)ccc1N1CCOCC1	0	0	0	4	0	66
SMILES	A1 inh	ALR inh	Efflux pump inh	VLA-4 inh	AHR act	Mot1-301 SUMO
O=C(OCC(=O)N1CCCCCC1)c1ccc([N+](=O)[O-])cc1Cl	1	-48	0	-1	0	-13
COc1ccc(/C=C/C(=O)ONC2=NCCCCC2)cc1OC	0	-9	0	10	2	6
Cc1[nH]c2ccccc2c1SCC(=O)NC1CCCCC1	1	80*	0	20	5	8
CCN1CCN(C(=O)CCc2nnc3ccc(N4CCC5(CC4)OCCO5)nn23)CC1	-1	0	0	-5	-1	-10
COc1ccc(C(=O)CCN2CCN(c3ccccc3F)CC2)cc1	0	·	0	3	-2	616*
COc1cc(C(=O)Nc2ccc3c(c2)OCO3)c([N+](=O)[O-])cc1OC	0	-11	0	8	59*	-11
CCCn1nc(NS(=O)(=O)c2ccccc2[N+](=O)[O-])c2cc3ccccc3nc21	0	66	0	2	5	-2
NC(=O)c1ccc(Cn2c(C(=O)c3cc(Cl)c(N)c(Cl)c3)c3ccccc3[n+]2[O-])cc1	0	-17	0	5	78*	-8
Cc1ccc(NC(=S)N2CCN(C(=O)c3ccccc3)CC2)c(C)c1	1	0	0	-1	0	440*
Cc1ccc(-c2cc(-c3ccc(C)cc3O)[nH]n2)cc1	-1	5	0	5	68*	17
Clc1ccc2[nH]c3c(NCC4CCCO4)ncnc3c2c1 (stereo not given)	1	-9	0	-11	76*	-36
COc1ccccc1OCC(=O)N1CCC2(CC1)CC(=O)c1ccccc1O2	0	0	0	11	1	179
Cc1nn(C2CCCCC2)c(N)c1-c1ccccc1	1	97*	0	2	5	-6
CC(=O)c1cc(C(=O)NC2CCCc3c2cnn3-c2cc(C)cc(C)c2)[nH]n1 (stereo not given)	0	18	0	4	3	1
CCN(C[C@H]1N[C@@](Cc2ccccc2)(C(=O)OC)[C@H]2C(=O)N(Cc3ccccc3)C(=O)[C@@H]12)S(=O)(=O)c1ccccc1	1	·	0	-10	-2	16
O=C(O)CC(NC(=O)C12CC3CC(CC(C3)C1)C2)c1ccc(OC2CCCC2)cc1 (stereo not given)	0	5	0	-5	11	-4
CCCn1nc(NS(=O)(=O)c2cccc3nonc23)c2cc3ccccc3nc21	0	99*	0	-6	12	-4
CC(C)c1ccc(NC(=O)CCCC(=O)NCCc2ccccc2)cc1	0	-8	0	12	3	-17
O=C(Nc1ccc2c(c1)OCO2)c1ccc(NC2CC2)c([N+](=O)[O-])c1	-1	·	0	20	52*	-4
CCC(O)CC(C(=O)NNc1ccccc1)C(=O)NNc1ccccc1 (stereo not given)	0	99*	0	13	6	268*
O=C(O)[C@H](CO)Nc1ncnc2sc3c(c12)CCC3	0	3	0	10	1	-1
COc1cc(OC)cc(C2=NCCN2)c1	0	-2	0	3	4	13
